From PubChem BioAssay
Results filed as inconclusive are left out. Calls of active or inactive are those of the source. Unless noted, no cut-off is given here; in the data, nearly all actives have AC50 up to about 26 µM.

What was measured:
[1] = growth inhibition of DIPG glioma cells, dose response, cell-based, SU-DIPG-XIII, MIPE4.0, CellTiter-Glo, qHTS (AID 1347061; cut-off not given, nearly all actives have AC50 up to about 37 µM;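 note: cells exposed to compound for 48 hours before readout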); settings: SU-DIPG-XIII viability, CellTiter-Glo ATP luminescence
[2] = growth inhibition of DIPG glioma cells, dose response, cell-based, JHH-DIPG-1, MIPE4.0, CellTiter-Glo, qHTS (AID 1347062; cut-off not given, nearly all actives have AC50 up to about 27 µM;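 for AC50: cells exposed to compound for two days before readout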); settings: JHH-DIPG-1 viability, CellTiter-Glo ATP luminescence
[3] = SU-DIPG-VI glioma cell viability, MIPE4.0 library, CellTiter-Glo luminescence, qHTS (AID 1347066; cut-off not given, nearly all actives have AC50 up to about 30 µM;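 note: cells exposed to compound for 48 hours before readout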); settings: CellTiter-Glo ATP luminescence
[4] = JHH-DIPG-1 glioma cell viability, MIPE5.0 library, CellTiter-Glo luminescence, qHTS (AID 1347067); settings: JHH-DIPG-1 glioma viability, CellTiter-Glo ATP luminescence;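 note: cells exposed to compound for 48 hours before readout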
[5] = SU-DIPG-XXV glioma cell viability, MIPE5.0 library, qHTS (AID 1347068; cut-off not given, nearly all actives have IC50 up to about 30 µM;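 for IC50: cells exposed to compound for 48 hours before viability readout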)
[6] = growth inhibition of DIPG glioma cells, dose response, cell-based, SU-DIPG-XIII, MIPE5.0, CellTiter-Glo, qHTS (AID 1347064; cut-off not given, nearly all actives have AC50 up to about 23 µM); settings: SU-DIPG-XIII viability, CellTiter-Glo ATP luminescence
[7] = modifiers of HSF1 nuclear foci, imaging, Selleck Cancer Library (AID 1347162; in the data active = plate-normalised HSF1 focus index below about 0.46); settings: human cells, at 10 µM; SSMD: measured here: HSF1 foci SSMD mean; cell count: measured here: cell number; plate-normalised HSF1 focus index: stronger effect = lower value
[8] = viability loss in pontine glioma line – cell-based, SU-DIPG-XXV, MIPE5.0, CellTiter-Glo, qHTS, dose response (AID 1347065); settings: CellTiter-Glo ATP luminescence;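 note: cells exposed to compound for 48 hours before ATP readout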
[9] = sensitizers of A549 cells to miR-34 induction, primary screen, imaging, A549 dox-inducible miR-34, nuclei and caspase counts (AID 1347080;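 active = compounds whose cell count with miR-34 switched on is under 0.7 times the count with it off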); settings: A549 miR-34 inducible, Hoechst nuclei count, 48 h
[10] = survival rescue of mitochondrial mutant cells in low glucose, primary screen, MELAS cybrids, Rieske KO mouse fibroblasts, CellTiter-Glo (AID 1508586;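 active = mean z-score across replicates of 1.96 or higher in either the MELAS or the Rieske mutant cell line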;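 note: z relative to plate mean and SD of compound and empty wells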)
[11] = LFS_MB_P medulloblastoma growth inhibition, cell-based, chromothripsis tumors, cisplatin or BGB combos (AID 1671449; in the data active = inhibition above about 80%;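 note: cells exposed for 96 hours; 0% = vehicle DMSO and 100% = killing by high DMSO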); settings: LFS_MB_P medulloblastoma cells
[12] = HDN33 neuroblastoma growth inhibition, cell-based, chromothripsis tumors, cisplatin or BGB combos (AID 1671450; in the data active = inhibition above about 80%;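 note: cells exposed to compound for four days; 0% = vehicle DMSO and 100% = cell killing by high DMSO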); settings: HDN33 neuroblastoma cells, stronger effect = higher value
[13] = ICB984 medulloblastoma cell growth inhibition, synergistic combos for chromothripsis tumors, cisplatin or BGB combos (AID 1671451; call rule not given here;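 note: cells exposed for 96 hours before readout; 0% = vehicle DMSO and 100% = killing by high DMSO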); settings: ICB984 medulloblastoma cells, drug combinations, stronger effect = higher value
[14] = HTB85 osteosarcoma cell growth inhibition, synergistic combos for chromothripsis tumors, BGB or cisplatin IC20 combos (AID 1671453; in the data active = inhibition above about 80%;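 note: cells exposed for 96 hours before readout; 0% = vehicle DMSO and 100% = high DMSO killing control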); settings: HTB85 osteosarcoma cells, drug combinations, stronger effect = higher value
[15] = MDA-MB-436 breast carcinoma cell growth inhibition, synergistic combos for chromothripsis tumors, BGB or cisplatin combos (AID 1671458; call rule not given here;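 note: cells exposed for 96 hours; 0% = vehicle DMSO and 100% = killing by high DMSO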); settings: MDA-MB-436 breast carcinoma growth inhibition, drug combinations, stronger effect = higher value
[16] = growth inhibition of BT084 medulloblastoma cells, cell-based, ICGC_MB145, cisplatin and BGB IC40 combos (AID 1671461; in the data active = inhibition above about 80%;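 note: cells exposed to drugs for 96 hours; 0% = vehicle DMSO and 100% = high DMSO full killing control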); settings: drug combinations, stronger effect = higher value
[17] = growth inhibition of RCMB18 medulloblastoma cells, cell-based, cisplatin and BGB IC40 combos (AID 1671462; in the data active = inhibition above about 80%;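 note: cells exposed to compound for four days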); settings: stronger effect = higher value
[18] = growth inhibition of CRL1545 osteosarcoma cells, cell-based, cisplatin and BGB IC20 combos (AID 1671464; in the data active = inhibition above about 80%;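 note: cells exposed to compound for 96 hours before readout; 0% = vehicle DMSO and 100% = high DMSO killing control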); settings: stronger effect = higher value
[19] = stronger effect = lower value, cell number ratio, induced over uninduced
[20] = measured here: relative caspase fold change +Dox/-Dox
[21] = measured here: total cells with miR-34 induction, stronger effect = lower value
[22] = measured here: total cells without miR-34 induction
[23] = MELAS cybrid survival, CellTiter-Glo 48 h, stronger effect = higher value
[24] = Rieske KO mouse fibroblast survival, CellTiter-Glo 72 h
[25] = measured here: with BGB IC20 combination, at 0.5 µM
[26] = measured here: with cisplatin IC20 combination, at 0.5 µM

Question: For `CC(C)(C)C(=O)Oc1ccc2c(c1)nc(NC(=O)c1cccc([N+](=O)[O-])c1)n2CCCO`, which outcome [1] is on record?
Answer: inactive

Question: And the outcome [2]?
Answer: inactive

Question: What about the outcome [3] of the same molecule?
Answer: inactive

Question: What about the outcome [4] of the same molecule?
Answer: inactive

Question: What about the outcome [5] of the same molecule?
Answer: inactive

Question: With `COc1cc(Oc2ccnc3cc(OC)c(OC)cc23)ccc1NC(=O)NC(C)c1nccs1` (stereo unspecified) as the molecule, how does the outcome [1] read?
Answer: inactive

Question: And the outcome [2]?
Answer: inactive

Question: And the outcome [6]?
Answer: inactive

Question: What about the outcome [3] of the same molecule?
Answer: inactive

Question: And the outcome [4]?
Answer: inactive

Question: And the outcome [5]?
Answer: inactive

Question: What about the SSMD [7] of the same molecule?
Answer: 1.89

Question: What about the cell count [7] of the same molecule?
Answer: 6450

Question: And the plate-normalised HSF1 focus index [7]?
Answer: 1.1 (inactive)

Question: What does the source list for `O=C(NCc1ccccc1)[C@H](Cc1ccccc1)NC(=O)[C@H]1O[C@@H]1C(=O)NCCc1ccc(O)cc1`?
Answer: outcome [1]: inactive; outcome [2]: inactive; outcome [8]: inactive; outcome [3]: inactive; IC50 [5]: 18.6 µM (active)

Question: For `O=C(O)C1(Cc2cccc(Nc3nccs3)n2)CCC(Oc2cccc(Cl)c2F)CC1` (stereo unspecified), which outcome [1] is on record?
Answer: inactive

Question: And the outcome [2]?
Answer: inactive

Question: What about the outcome [6] of the same molecule?
Answer: inactive

Question: And the outcome [3]?
Answer: inactive

Question: And the outcome [5]?
Answer: inactive

Question: What about the fold change [9, 19] of the same molecule?
Answer: 1.01 (inactive)

Question: And the fold change [9, 20]?
Answer: 0.491

Question: And the cell count [9, 21]?
Answer: 3320

Question: And the cell count [9, 22]?
Answer: 3280

Question: And the z-score [10, 23]?
Answer: -0.373 (inactive)

Question: And the z-score [10, 24]?
Answer: 0.69

Question: Which results are given for `COc1cc2c(cc1OC)CN(CCc1ccc(NC(=O)c3cc(OC)c(OC)cc3NC(=O)c3cnc4ccccc4c3)cc1)CC2`?
Answer: AC50 [1]: 20.9 µM (active); outcome [2]: inactive; outcome [8]: inactive; outcome [4]: inactive; outcome [5]: inactive; fold change [9, 19]: 0.948 (inactive); fold change [9, 20]: 0.402; cell count [9, 21]: 8470; cell count [9, 22]: 8940; z-score [10, 23]: -0.604 (inactive); z-score [10, 24]: 0.309

Question: What does the source list for `CCOC(=O)N[C@@H]1CC[C@@H]2[C@@H](C1)C[C@H]1C(=O)O[C@H](C)[C@H]1[C@H]2/C=C/c1ccc(-c2cccc(F)c2)cn1`?
Answer: outcome [1]: inactive; outcome [2]: inactive; outcome [6]: inactive; outcome [3]: inactive; outcome [4]: inactive; outcome [5]: inactive

Question: Which results are given for `COc1cc2ncnc(-n3nc(-c4ccccn4)nc3N)c2cc1OC`?
Answer: AC50 [1]: 23.5 µM (active); AC50 [2]: 18.7 µM (active); AC50 [8]: 10.5 µM (active); outcome [3]: inactive; outcome [5]: inactive; SSMD [7]: 1.68; cell count [7]: 7810; plate-normalised HSF1 focus index [7]: 1.06 (inactive); inhibition ([11]; at 0.5 µM, stronger effect = higher value): -19.6% (inactive); inhibition ([11]; measured here: combination with BGB IC20, at 0.005 µM): -6.46%; inhibition ([11]; measured here: combination with BGB IC40, at 0.005 µM): -12%; inhibition ([11]; measured here: combination with BGB IC40, at 0.05 µM): -14.8%; inhibition ([11]; measured here: combination with cisplatin, at 0.5 µM, stronger effect = higher value): -28.9%; inhibition ([11]; measured here: combination with cisplatin, at 5 µM, stronger effect = higher value): 3.9%; inhibition ([12]; BGB combo, at 5 µM): -0.513%; inhibition ([12]; at 0.5 µM): -39.2% (inactive); inhibition ([12]; cisplatin combo, at 5 µM): 11.6%; inhibition [12, 25]: -47.1%; inhibition [12, 26]: -45.4%; inhibition ([12]; single agent, at 5 µM): 27.9%; inhibition ([13]; BGB IC20 combo, at 0.005 µM): 8.82%; inhibition ([13]; BGB IC40 combo, at 0.005 µM): -28.2%; inhibition ([13]; BGB IC40 combo, at 0.05 µM): -13.5%; inhibition ([13]; at 0.5 µM): -27.7% (inactive); inhibition ([13]; cisplatin combo, at 0.05 µM): -18%; inhibition ([13]; cisplatin combo, at 0.5 µM): -47.4%; inhibition ([13]; cisplatin combo, at 5 µM): -33.3%; inhibition ([13]; measured here: 5 uM single agent, at 5 µM): -7.48%; inhibition ([14]; at 0.5 µM): -23% (inactive); inhibition ([14]; measured here: with BGB IC20, at 0.5 µM): -35.6%; inhibition ([14]; measured here: with BGB IC20, at 5 µM): 15.3%; inhibition ([14]; measured here: with cisplatin IC20, at 0.5 µM): -19.3%; inhibition ([14]; measured here: with cisplatin IC20, at 5 µM): 25.5%; inhibition ([14]; single agent, at 5 µM): 39.7%; inhibition ([15]; at 0.5 µM): -17.5% (inactive); inhibition ([15]; measured here: BGB combination, at 0.5 µM): -21.1%; inhibition ([15]; measured here: BGB combination, at 5 µM): -18.6%; inhibition ([15]; measured here: cisplatin combination, at 0.5 µM): -13.3%; inhibition ([15]; measured here: cisplatin combination, at 5 µM): -24.4%; inhibition ([16]; at 0.5 µM): 0.0685% (inactive); inhibition ([16]; cisplatin combination, at 0.5 µM): 7.09%; inhibition ([16]; cisplatin combination, at 5 µM): 63.7%; inhibition ([16]; measured here: BGB IC40 combination 0.05 uM, at 0.05 µM): 69%; inhibition ([16]; single agent, at 5 µM): 13.7%; inhibition ([17]; at 0.5 µM): -14.5% (inactive); inhibition ([17]; cisplatin combo, at 5 µM): 36.5%; inhibition ([17]; measured here: BGB IC40 combination, at 0.05 µM): -31.7%; inhibition ([17]; measured here: combination with cisplatin, at 0.5 µM): -5.13%; inhibition ([17]; single agent, at 5 µM): -24.7%; inhibition ([18]; at 0.5 µM): -59.7% (inactive); inhibition [18, 25]: -65.7%; inhibition [18, 26]: -56.7%; inhibition ([18]; single agent, at 0.05 µM): -35.9%; inhibition ([18]; single agent, at 5 µM): -52.5%
